G9a inh: inhibitors of human histone lysine methyltransferase G9a; Q96KQ7; Potency, µM (highest dose often 102 µM), inactives show top-dose activity, negative = inhibition, most hits filed as inhibitors; 350,000 tested, 8.8% active; G9a H3K9 monomethylation, AlphaScreen, 2 h; further: on the % scale 0 is the no-effect control and ±100 the full control effect; nearly all actives have a fitted effect of over 75% in size
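Enzyme 20 nM + cpd, 15 min RT; add b-H3K9 pep 500 nM / SAM 20 uM; 2 h RT; anti-H3K9me1 Ab 0.5 ug/mL + SA donor / anti-rabbit acceptor beads 20 ug/mL each, 10 min; AlphaScreen read.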
BAZ2B inh: BAZ2B (human) inhibition; Q9UIF8; AlphaScreen BAZ2B-H3K14Ac peptide displacement; Potency, µM (titrated, usually from 114 µM), for the others: top-dose activity change, negative = inhibition, usual class: inhibitors; 360,000 tested, 4.4% active; AID 504333; further: on the % scale 0 is the no-effect control and ±100 the full control effect; nearly all actives have a fitted effect of over 60% in size
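Multi-concentration screen (max 110 uM) measuring displacement of acetylated histone H3 peptide from BAZ2B by AlphaScreen, using 50 nM protein, 50 nM peptide and 10 ug/mL streptavidin donor plus Ni-chelate acceptor beads.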
TDP1 block: blocks human tyrosyl-DNA phosphodiesterase 1; Q9NUW8; recombinant TDP1, AlphaScreen DNA substrate cleavage; Potency, µM (series often up to 130 µM), for inactives: at the top dose activity change, negative = inhibition, actives largely listed as inhibitors; 350,000 tested, 0.28% active; further: on the % scale 0 is the no-effect control and ±100 the full control effect; nearly all actives have a fitted effect of over 40% in size
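Tdp1 1 nM final; 15 min RT w/ cpd; substrate 15 nM, 5 min; beads 10 ug/ml, 10 min; AlphaScreen read. Neg ctrl: no enzyme.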
Sfp inh: blocks B. subtilis Sfp PPTase activity | Q9F4F7 | Biochemical Sfp PPTase activity, qHTS | Potency, µM, inactives show largest response in the series, negative = inhibition, most hits filed as inhibitors | 310,000 tested, 3.5% active | AID 1490;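 further: the enzyme is Sfp with the accession as filed and its product quenches rhodamine fluorescence; 0% = enzyme reaction without inhibitor and -100% = no enzyme wells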
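After 15 min at room temperature with compound, 15 nM Sfp received 5 uM rhodamine-CoA plus 12.5 uM BHQ-2-ybbR (50 mM Hepes pH 7.6, 10 mM MgCl2). Rate came from the fluorescence difference over 30 min, ex 525/em 598 nm.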
JMJD2A Tudor inh: inhibitors of human JMJD2A Tudor domain | 390,000 tested, 4.4% active | Potency, µM (doses to about 114 µM), for inactives: at the top dose activity change, negative = inhibition, actives largely listed as inhibitors | AlphaScreen JMJD2A-Tudor / H3K4me3 peptide binding | AID 504339; further: on the % scale 0 is the no-effect control and ±100 the full control effect; nearly all actives have a fitted effect of over 50% in size
HP1b binding inh: blocks HP1-beta chromodomain binding to methylated histone tails. P83916. Potency, µM (titrated, usually from 114 µM), for inactives: at the highest dose activity change, negative = inhibition, hits mostly inhibitors. AlphaScreen HP1-beta / biotin-H3K9me3 peptide binding. 390,000 tested, 0.56% active. AID 540317; further: nearly all actives have a fitted effect of over 70% in size
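Compound inhibition of the preformed complex between 50 nM HP1-beta and 50 nM biotinylated H3K9me3 peptide was read by AlphaScreen. Buffer was PBS pH 7.4 with 0.01% Tween-20. Incubations ran 30 min at room temperature, with 10 ug/mL donor/acceptor beads.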
Numbers without * were called inactive; ? = inconclusive; . = not tested or not shown; ! = a repeat was not active; [ ] = dose if it differs, or a comment. A selection: hits, their analogues and other compounds. The true share with any hit is near 12%. The call rests on the fitted dose curve; in most records, active means well fitted curve in the direction sought with a large enough effect; inconclusive means small, poorly fitted or top-dose-only effect, or another doubt; inactive means no such curve, though single readings can be large; an effect the other way counts as inactive or inconclusive. Potency means the concentration at half of the fitted maximal effect.

SMILES	G9a inh	BAZ2B inh	TDP1 block	Sfp inh	JMJD2A Tudor inh	HP1b binding inh
CC(C)CNC(=O)C(=O)NCCCN1CCOCC1	.	-7.7%	-2.4%	7.4%	-5.3%	-10.8%
c1ccc2c(c1)nc1n2CCC1	.	.	.	.	-2.8%	28.5%
Cc1cccc(NC(=S)NN2CCOCC2)c1C	28.1%[59 µM]	-3.6%	3.6%	-4.9%	-10.2%[57.1 µM]	63.5%
COc1ccccc1NC(=O)Cc1nnc(SCC(=O)NC2CCCCC2C)n1C (stereo not given)	16.1%	-1.6%	.	19.4%	-6.4%	10.3%
c1ccc(OCCN2CCN(Cc3nc(-c4ccc5c(c4)OCO5)no3)CC2)cc1	1.3%	-18.3%	0.0%	7.7%	-25.1%	11.5%
O=C1CC(c2ccco2)CC2=C1C(c1ccc(O)cc1)n1nc(C(F)(F)F)nc1N2 (stereo not given)	.	.	8.1%	.	56.2µM*	?
Cc1cccc(N2CCN(C(=O)Cn3sc4nc(C)cc(C)c4c3=O)CC2C)c1 (stereo not given)	1.26µM*	?	9.2%	3.55µM*	3.16µM*	8.91µM*
O=C(NCCN1CCNC1=O)C1CCC(=O)N(Cc2cccc(C(F)(F)F)c2)C1 (stereo not given)	-9.3%	-3.5%[57.1 µM]	0.2%	4.2%	1.1%	22.9%
COc1ccc(CC(=O)N2CCN(S(=O)(=O)c3cccs3)CC2)cc1OC	-3.1%	-3.3%	1.4%	26.4%	-13.9%	18.1%
S=C(Nc1ccc(Nc2ccccc2)cc1)NC1CCCCCC1	15.8µM*	12.6µM*	8.1%	?	20µM*	?
Cc1cc(C)cc(NC(=O)Cn2nnc(-c3nc(-c4ccncc4)no3)c2N)c1	-35.5%[59 µM]	?	2.8%	.	56.2µM*	72.1%
CCCCN(C)CCn1c(=S)[nH]c2cc(OCC)c(OCC)cc2c1=O	11.2µM*	-21.7%	2.5%	3.0%	-13.4%	58.7%
CCOc1ccccc1N1CCN(C2=C(NS(=O)(=O)c3cccs3)C(=O)c3ccccc3C2=O)CC1	?	8.91µM*	14.0%	?	8.91µM*	?
COC(=O)CSc1[nH]c(=O)cc(C)c1C#N	1.5%	0.3%	5.2%	10.3%	-20.3%	10.0%
O=C(CCS(=O)(=O)c1ccccc1)Nc1nc(-c2ccccn2)cs1	.	.	.	.	89.1µM*	29.9%
COc1ccccc1CNS(=O)(=O)c1ccc(-c2cnc(C3CC3)o2)cc1	6.8%[59 µM]	89.1µM*!	1.7%	-7.1%	-35.9%	1.7%[57 µM]
Cc1ccsc1C(=O)OCC(=O)Nc1cccc(S(=O)(=O)N2CCOCC2)c1	-1.9%	8.8%	2.7%	7.9%	-16.2%	4.1%
COc1cccc(Nc2nc(-c3sc(N)nc3C)cs2)c1	?	39.8µM*	10.9%	-9.7%	?	?
CN1C(=O)NC(c2ccccc2[N+](=O)[O-])C2=C1CC(C)(C)CC2=O (stereo not given)	50.1µM*	-19.9%	.	-22.9%	-11.9%	-16.2%
O=C(Nc1cccnc1)c1ccc(NS(=O)(=O)c2cc([N+](=O)[O-])ccc2Cl)cc1	50.1µM*	79.4µM*	0.0%	-23.2%	-17.1%	20.2%
Cc1cc(NC(=O)CCc2ccc(-c3ccccc3)o2)no1	.	-2.0%	0.7%	-27.8%	-17.4%	16.5%
CC1(C)Cc2c(sc3nn[nH]c(=O)c23)CO1	31.6µM*	13.7%	-1.0%	-12.7%	-11.7%	-13.1%
COc1cccc2c1CCC1CC(=O)CC[C@@]21C (stereo not given in full)	.	.	4.2%[56.1 µM]	1.1%	.	.
CC1C[N+](=C2C=C(N3CCOCC3)CC(C)(C)C2)CC(C)O1 (stereo not given)	-6.8%[12.7 µM]	-38.4%	-1.2%	?	?	25.1µM*
C=CCOc1ccccc1CNc1ccc2c(c1)OCCO2	8.91µM*	70.8µM*	5.3%	-19.5%	50.1µM*	?
SMILES	G9a inh	BAZ2B inh	TDP1 block	Sfp inh	JMJD2A Tudor inh	HP1b binding inh
CCC1(C)Cc2c(sc(NC(=O)CCC(=O)O)c2C#N)CO1 (stereo not given)	?	2.0%	6.0%	6.9%	-5.2%	21.6%
C=CCSC1=C(C#N)C(c2ccccc2OCC)C(C#N)C(=O)N1 (stereo not given)	44.7µM*	-12.1%	3.9%	35.5µM*	-30.9%	-12.9%
C=C(C)C(=O)c1cccs1	.	.	8.7%	-4.7%	.	.
COc1cc2c(c(OC)c1)C(c1cc(OC)c(OC)c(OC)c1)CC(=O)N2 (stereo not given)	6.2%[59 µM]	-10.3%	5.0%	.	-18.5%	17.3%
CCC(=O)Nc1sc2c(c1C#N)CC(C)(CC)OC2 (stereo not given)	-16.2%[12.7 µM]	0.4%[57.1 µM]	-6.0%	56.2µM*	10.5%	-16.8%
CCN(CC)CCCN1C(=O)C(O)=C(C(=O)c2cc3cccc(OC)c3o2)C1c1ccncc1 (stereo not given)	50.1µM*	-8.6%	3.9%	15.9%	-10.3%	.
COc1ccccc1Cn1cc(C(=O)c2ccc(C)cc2)c(=O)c2cc(F)cc(F)c21	3.0%[59 µM]	-4.1%	4.6%	.	-13.8%	24.5%
COc1ccccc1/C=C/C=N/n1c(-c2ccco2)n[nH]c1=S	1.26µM*	?	1.2%	?	28.2µM*	-22.3%
COc1ccc(C(=O)CSc2nnc(CNC(=O)c3ccc(OC)c(OC)c3)n2C)cc1	-4.3%[12.7 µM]	7.2%	8.8%	-15.2%	44.7µM*	-8.5%
COc1ccc2c(c1)c(CC(=O)Nc1cccc(S(N)(=O)=O)c1)c(C)n2C(=O)c1ccc(Cl)cc1	-0.3%[12.7 µM]	-21.4%	.	?	-11.4%	-2.1%
CN1CCN(C(=O)Cn2ncc3c4ccccc4n(Cc4ccc(Cl)cc4)c3c2=O)CC1	-29.7%[59 µM]	-26.0%	5.1%	.	-34.2%	5.8%
CCOC(=O)C1=C(CC)OC(N)=C(C#N)C1c1cc(OC)ccc1OC (stereo not given)	-7.5%[59 µM]	-20.8%	2.2%	10.2%	-16.2%	22.9%
